According to ChEMBL document CHEMBL3988442, “University of Dundee, Small-Polar-MMV Screening Library” (2021):

Each compound was assayed against AMP-activated protein kinase, AMPK (Homo sapiens) (UniProt P54646+O43741+P54619+Q9UGJ0+Q9Y478+Q13131+Q9UGI9) (assay: AMP-dependent Kinase enzyme assay. An in vitro enzyme assay that detects ADP turnover that is directly proportional to AMPK activity. This uses naive AMPK that is activated during the assay with MK-8722). Details: 30 µM.
Assay type: functional
Parameters: scale not given: direction of the effect not stated beside the values

Structure (SMILES) | Percent Effect [%]
COC(=O)c1cc2n(n1)CCN(C(=O)c1csc(CN(C)C)n1)C2 | 1.89
Cc1nn(C)c2nc(N(Cc3nccs3)C3CC3)sc12 | 1.18
CCc1nc(C)c(C(=O)N[C@@H]2c3ccccc3C[C@@H]2O)o1 | 15.9
CN(CCCOc1ccccc1Cl)C(=O)CN1CCCCCC1=O | 9.36
CCN(CC)S(=O)(=O)NCC1COc2ccccc2O1 (centres undefined) | 8.6
CCOc1ccccc1-n1c(C2CCC2)n[nH]c1=O | 13.5
CCCN(CC(=O)N(C)C)C(=O)c1ccc(-c2nc(C)cs2)cc1 | 4.25
Cc1nc(CN2CCN(c3cc(CCN)ncn3)CC2)cs1 | -0.86
CCC(c1ccc(F)cc1F)S(=O)(=O)CCO (centres undefined) | -2.09
Cc1c(C(=O)N2CCCN(S(C)(=O)=O)CC2)cnn1C | 10.1
CCC(C)C(=O)Nc1ccc(CCN2CCOCC2)cc1 (centres undefined) | 11.3
CC(=O)N1CCCC1CCc1ccc(Cl)nn1 (centres undefined) | 12.8
CCN(Cc1ccoc1)C(=O)Nc1ccccc1CN(C)C(C)=O | 2.94
N#CC1(NC(=O)c2c(F)ccc(OC(F)F)c2F)CCOCC1 | -2.32
Cc1cc(CNCC2CNc3ccnn3C2)no1 (centres undefined) | -2.57
N#Cc1ncn(CC(=O)N2CCCC2c2cccs2)n1 (centres undefined) | -12
O=C(NCC(O)c1cccc(O)c1)C1CCN(C2CCCCC2)CC1 (centres undefined) | 0.496
COc1ncnc(N)c1CNCc1ccccc1-n1cccn1 | -8.85
Cn1cnc(S(=O)(=O)N2C[C@@H]3CC[C@H](C2)N(Cc2ccccn2)C3)c1 | 84.4
CC(C)Cc1ncc2c(n1)CN(c1cc(NCCO)nc(N)n1)C2 | -165

Structure (SMILES) | Percent Effect [%]
Cc1nnc(C(C)N2CCCN(Cc3noc(C4CC4)n3)CC2)o1 (centres undefined) | -4.62
CCC[C@@H]1CN(Cc2ccc(C(F)(F)F)nc2)C[C@H]1NS(C)(=O)=O | 4.44
Cc1ncsc1CCC(=O)N(C)Cc1nc2ccccc2n1C | 0.381
CCc1nn(C)c(Cl)c1CN1CCC2(C1)CN(C)C(=O)O2 (centres undefined) | 6.22
O=S(=O)(c1cn[nH]c1)N1CCC(O)(CN2CCC(F)(F)CC2)C1 (centres undefined) | 9.16
CN(Cc1csc(-c2ccccc2)n1)Cc1ncccc1C(=O)O | 5.39
CC(=O)Nn1ccc2c(nnc3c(-c4ccc(F)cc4)cnn32)c1=O | 10.3
Cc1cc(N(C)C)nc(N2CCn3c(C)nnc3C2)n1 | -2.14
N#CC1(NC(=O)c2cc(Cl)ccc2OC(F)F)CCOCC1 | -2.23
Cc1noc(C)c1-c1n[nH]c2c1CN(S(=O)(=O)c1cccnc1)CC2 | 1.02
CC(CNC(=O)c1cnc[nH]1)Oc1ccc(Cl)cc1 (centres undefined) | 4.75
Cc1[nH]nc(CCC(=O)N2CCc3ncnc(NCCO)c3CC2)c1C | 3.08
CCc1ocnc1C(=O)N1CCC2(CCCN(CC(C)(C)C)C2=O)C1 (centres undefined) | 9.83
N#Cc1ccc(CNCCc2cc(F)cc3c2OCOC3)cc1 | 4.17
CCn1cnnc1CCNC(=O)c1ccc(F)c(Br)c1 | -5.58
CN(C)c1cccc(C(=O)Nc2cnn(Cc3ccccn3)c2)c1 | -43.1
CC(C)c1nc(C2CCCN2CCS(C)(=O)=O)no1 (centres undefined) | 6.84
Nc1cc(N2CCC(c3cc(Cc4ccccc4)n[nH]3)CC2)ccn1 | -5.64
CSCC(C)(O)CNS(=O)(=O)c1ccc(F)cc1 (centres undefined) | -4.97
